Test results taken from PubChem BioAssay AID540259 (Broad Institute, 2011).
Results with a measured potency or affinity are listed apart. The source made the active and inactive calls.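 Rule for the calls: active = cell killing, meaning signal decrease, with fitted half-maximal dose at or below ten times the top valid tested dose; inconclusive = poor fit, or flat curve with 30 to 70% signal loss; inactive = the rest.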

Assay: ATP-based viability loss in HeLa cells – cell-based, CellTiter-Glo luminescence, cherry-pick samples, cytotoxicity control for MITF activator project, dose response (AID 540259)
Conditions: 24 h; series mostly up to 35 µM

**Q.** With `COc1ccc(-c2cc(=NCCC(=O)O)c3cc(C)ccc3o2)cc1` as the compound, how does the outcome read?
**A.** inactive

**Q.** With `O=C1C(=O)N(c2ccccc2)P(=O)(N(CCCl)CCCl)N1c1ccccc1` as the compound, how does the outcome read?
**A.** inactive

**Q.** For `CC(Cc1ccccc1)/[N+]([O-])=C\c1ccc(C(F)(F)F)cc1` (stereo not given), which outcome is on record?
**A.** inactive

**Q.** With `CN1C(=O)NC(=O)C(C)(C2=CCCCC2)C1=O` (stereo not given) as the compound, how does the outcome read?
**A.** inactive

**Q.** For `Cc1nn(CC(C)C)c(Cl)c1C(=O)NC1CCC(C)CC1` (stereo not given), which outcome is on record?
**A.** inactive
